Results taken from PubChem BioAssay (NCI).
This is part of a sample that, as a whole, favours compounds with a hit. Of some 83,000 tested, about 20% had one in any assay.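 Values shown are percent growth following 48 h exposure of cells in 96-well plates to a single concentration of compound; below 10 was considered active.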 Values without a mark were called inactive. Active and inactive are the calls of the source.

Tested on: MDA-MB-468 breast
Experiment: NCI-60 one-dose screen, 48 h (100 = growth as untreated, 0 = no growth, -100 = all killed)
Settings: 10 µM unless noted

| SMILES | growth |
| --- | --- |
| O=C(Nc1nc(C(=O)N2CCN(C(c3ccccc3)c3ccccc3)CC2)cs1)c1ccc(NC2CCCCC2)c([N+](=O)[O-])c1 | 104% |
| C[C@]12C=CC(=O)C=C1CCC1C2[C@@H](O)C[C@@]2(C)C1CC[C@]2(O)C(=O)COC(=O)CCC(=O)O (stereo partly drawn) | 115% |
| COc1ccc(-c2ccc(-c3ccc(C(=N)N)s3)s2)cc1Cl | -12.5% (active) |
| O=C(Nc1cccc2c(O)c(N=Nc3ccc(S(=O)(=O)Nc4nccs4)cc3)cc(N=Nc3ccc(S(=O)(=O)Nc4nccs4)cc3)c12)C(Cl)Cl | 7.35% (active) |
| CCCn1c2cc(OCc3cn(-c4ccc(Cl)cc4)nn3)ccc2c2ccnc(C)c21 | 38.9% |
| Nc1nc(N=Nc2ccc(O)cc2)cc(=O)[nH]1 | 91.5% |
| COc1ccc(-c2ccc3cnc4sc(-c5ccc(OC)cc5)nc4c3n2)cc1 | 96.5% |
| COc1ccc(Nc2nnc(-c3ccc(OC)c(OC)c3)o2)cc1 | 90.8% |
| CCCCSC1=C(Cl)CN(c2ccccc2)C1=O | 84.6% |
| CCCNCC(=O)Nc1ccc(C(=O)OC(C)(C)CC)cc1 | 102% |
| CCN(CC)CCOC(=O)Nc1ccccc1Cl | 104% |
| O=C(CCl)N1c2cccc3cccc(c23)N(C(=O)CCl)C1c1cn(-c2ccccc2)nc1-c1cccc([N+](=O)[O-])c1 | 101% |
| Cc1cc2c(-c3nc4ccccc4[nH]3)c(O)c(O)cc2c(O)c1-c1c(C)cc2c(-c3nc4ccccc4[nH]3)c(O)c(O)cc2c1O | -18.3% (active) |
| CC(=O)Oc1ccc(C)cc1C | 112% |
| Nc1[nH]nc(Nc2ccccc2)c1-c1nc2ccccc2s1 | 17.5% |
| COC(=O)N1CCN(CCNCc2ccc(NC(=O)c3ccc(C)c(C#Cc4cnc5cccnn45)c3)cc2C(F)(F)F)CC1 | -8.93% (active) |
| Cc1cc2nc3[nH]c4ccccc4c3nc2cc1C | 97.5% |
| COc1ccc(-c2n[nH]nc2-c2cc(OC)c3c(c2OC)OCO3)cc1 | -24.1% (active) |
| CC(C)(C)c1ccc(-c2nnc(-c3nc4ccccc4nc3Cl)o2)cc1 | 7.12% (active) |
| NCC(O)C(O)C(O)C(O)CO (stereo not drawn) | 98.7% |
| COc1ccc(S(=O)(=O)Nc2cc(/C=C\c3cc(OC)c(OC)c(OC)c3)cc(OC)c2OC)cc1OC | 25.5% |
| COCCCNc1nc(NC(=O)c2cc(OC)cc(OC)c2)cc(-c2cccnc2)n1 | 94.8% |
| Nc1ccc(N=Nc2ccccc2)c2cc(S(=O)(=O)O)ccc12 | 109% |
